# Source: ChEMBL document CHEMBL1961873, “Compounds: GSK PKIS; Assays: Nanosyn kinase panel” (2012)
# Tests used:
# [1] = biological target: T1, Serine/threonine-protein kinase Nek9 (Homo sapiens) (UniProt Q8TD19); conditions: at 1 µM;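 also: each value is a mean percent inhibition of NEK9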
# T1 sequence (whole entry): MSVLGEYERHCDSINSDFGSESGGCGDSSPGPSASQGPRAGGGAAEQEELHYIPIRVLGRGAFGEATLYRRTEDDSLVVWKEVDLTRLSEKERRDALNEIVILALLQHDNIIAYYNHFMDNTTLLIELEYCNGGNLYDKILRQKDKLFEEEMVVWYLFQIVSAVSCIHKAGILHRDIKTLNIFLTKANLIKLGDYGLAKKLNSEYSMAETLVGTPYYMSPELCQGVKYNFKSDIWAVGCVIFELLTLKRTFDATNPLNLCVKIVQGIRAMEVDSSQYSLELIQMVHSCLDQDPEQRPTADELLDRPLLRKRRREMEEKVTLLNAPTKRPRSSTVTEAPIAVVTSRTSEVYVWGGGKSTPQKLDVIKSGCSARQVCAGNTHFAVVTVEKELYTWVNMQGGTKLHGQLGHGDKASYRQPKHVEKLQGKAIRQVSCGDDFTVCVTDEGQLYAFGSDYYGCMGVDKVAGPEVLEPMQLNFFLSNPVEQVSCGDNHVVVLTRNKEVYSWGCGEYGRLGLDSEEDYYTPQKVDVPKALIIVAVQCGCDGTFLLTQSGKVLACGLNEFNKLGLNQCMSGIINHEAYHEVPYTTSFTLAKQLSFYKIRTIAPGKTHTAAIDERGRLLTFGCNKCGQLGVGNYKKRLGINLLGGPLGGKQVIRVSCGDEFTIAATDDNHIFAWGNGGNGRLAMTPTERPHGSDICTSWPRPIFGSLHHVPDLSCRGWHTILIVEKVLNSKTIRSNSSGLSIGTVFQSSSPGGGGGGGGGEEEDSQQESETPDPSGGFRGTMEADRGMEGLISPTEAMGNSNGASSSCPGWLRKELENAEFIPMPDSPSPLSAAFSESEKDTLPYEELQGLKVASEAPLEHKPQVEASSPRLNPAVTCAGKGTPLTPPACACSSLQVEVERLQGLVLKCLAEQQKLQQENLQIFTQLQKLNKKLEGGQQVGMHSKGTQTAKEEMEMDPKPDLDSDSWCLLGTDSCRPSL
# [2] = biological target: Serine/threonine-protein kinase PLK1 (Homo sapiens) (UniProt P53350); conditions: at 0.1 µM
# [3] = biological target: Serine/threonine-protein kinase PLK1 (Homo sapiens) (UniProt P53350); conditions: at 1 µM
# [4] = biological target: T2, Dual specificity protein kinase TTK (Homo sapiens) (UniProt P33981); conditions: at 0.1 µM
# T2 sequence (whole entry): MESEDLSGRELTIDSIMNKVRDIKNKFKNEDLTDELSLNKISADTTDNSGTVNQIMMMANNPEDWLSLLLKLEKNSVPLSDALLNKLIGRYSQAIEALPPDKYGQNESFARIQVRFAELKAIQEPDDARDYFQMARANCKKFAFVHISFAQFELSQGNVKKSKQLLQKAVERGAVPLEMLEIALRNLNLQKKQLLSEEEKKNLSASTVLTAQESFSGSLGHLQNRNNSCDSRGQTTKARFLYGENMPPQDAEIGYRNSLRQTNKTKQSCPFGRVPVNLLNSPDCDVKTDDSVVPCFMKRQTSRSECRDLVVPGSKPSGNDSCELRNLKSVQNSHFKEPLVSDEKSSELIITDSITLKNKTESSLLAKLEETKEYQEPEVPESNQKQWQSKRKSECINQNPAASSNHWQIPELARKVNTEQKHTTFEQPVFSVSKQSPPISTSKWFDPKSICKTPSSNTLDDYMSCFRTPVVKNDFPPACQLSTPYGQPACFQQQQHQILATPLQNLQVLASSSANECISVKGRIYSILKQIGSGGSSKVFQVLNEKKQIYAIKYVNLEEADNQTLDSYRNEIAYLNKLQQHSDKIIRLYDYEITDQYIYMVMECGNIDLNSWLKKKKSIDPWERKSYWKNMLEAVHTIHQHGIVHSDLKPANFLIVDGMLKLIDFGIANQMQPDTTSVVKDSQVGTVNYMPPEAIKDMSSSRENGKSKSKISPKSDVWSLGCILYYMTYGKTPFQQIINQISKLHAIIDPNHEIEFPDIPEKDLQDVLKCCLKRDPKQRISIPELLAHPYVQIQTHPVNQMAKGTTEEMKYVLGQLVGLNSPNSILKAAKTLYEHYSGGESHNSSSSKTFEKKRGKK
# [5] = tested on: T3, Receptor-type tyrosine-protein kinase FLT3 (Homo sapiens), P36888 [D835Y]; conditions: at 1 µM
# T3 sequence (whole entry): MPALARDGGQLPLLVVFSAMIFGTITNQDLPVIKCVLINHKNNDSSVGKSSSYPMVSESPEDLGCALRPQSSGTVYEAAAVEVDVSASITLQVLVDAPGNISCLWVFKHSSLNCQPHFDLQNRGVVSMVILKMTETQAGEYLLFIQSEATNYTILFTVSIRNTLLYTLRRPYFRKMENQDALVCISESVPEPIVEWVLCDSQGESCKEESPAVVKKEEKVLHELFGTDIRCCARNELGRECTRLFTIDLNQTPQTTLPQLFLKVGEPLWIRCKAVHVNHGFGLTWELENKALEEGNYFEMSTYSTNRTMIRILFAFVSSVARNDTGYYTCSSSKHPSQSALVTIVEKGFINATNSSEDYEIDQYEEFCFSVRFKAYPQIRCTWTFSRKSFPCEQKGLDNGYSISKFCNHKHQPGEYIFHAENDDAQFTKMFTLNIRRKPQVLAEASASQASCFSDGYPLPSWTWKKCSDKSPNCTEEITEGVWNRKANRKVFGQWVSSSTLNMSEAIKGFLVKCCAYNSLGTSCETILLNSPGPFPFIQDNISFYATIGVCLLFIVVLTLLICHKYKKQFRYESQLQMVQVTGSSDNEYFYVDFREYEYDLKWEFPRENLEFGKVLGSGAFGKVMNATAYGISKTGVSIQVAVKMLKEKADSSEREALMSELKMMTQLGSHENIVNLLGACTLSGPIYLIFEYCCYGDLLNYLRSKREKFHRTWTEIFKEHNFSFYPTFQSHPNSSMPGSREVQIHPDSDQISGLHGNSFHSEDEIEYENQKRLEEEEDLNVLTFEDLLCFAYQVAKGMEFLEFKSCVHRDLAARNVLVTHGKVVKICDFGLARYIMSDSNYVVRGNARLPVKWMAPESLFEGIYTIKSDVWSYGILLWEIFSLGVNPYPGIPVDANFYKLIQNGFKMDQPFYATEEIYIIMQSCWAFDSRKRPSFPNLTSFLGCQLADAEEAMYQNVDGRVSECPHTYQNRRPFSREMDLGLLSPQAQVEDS
# [6] = biological target: Vascular endothelial growth factor receptor 3 (Homo sapiens) (UniProt P35916); conditions: at 0.1 µM
# [7] = biological target: Vascular endothelial growth factor receptor 3 (Homo sapiens) (UniProt P35916); conditions: at 1 µM
# [8] = biological target: Macrophage colony-stimulating factor 1 receptor (Homo sapiens) (UniProt P07333); conditions: at 0.1 µM
# [9] = biological target: Macrophage colony-stimulating factor 1 receptor (Homo sapiens) (UniProt P07333); conditions: at 1 µM
# [10] = biological target: Tyrosine-protein kinase Fyn (Homo sapiens) (UniProt P06241); conditions: at 0.1 µM
# Chain of Tyrosine-protein kinase Fyn (Homo sapiens) (P06241 2-537 limits assumed): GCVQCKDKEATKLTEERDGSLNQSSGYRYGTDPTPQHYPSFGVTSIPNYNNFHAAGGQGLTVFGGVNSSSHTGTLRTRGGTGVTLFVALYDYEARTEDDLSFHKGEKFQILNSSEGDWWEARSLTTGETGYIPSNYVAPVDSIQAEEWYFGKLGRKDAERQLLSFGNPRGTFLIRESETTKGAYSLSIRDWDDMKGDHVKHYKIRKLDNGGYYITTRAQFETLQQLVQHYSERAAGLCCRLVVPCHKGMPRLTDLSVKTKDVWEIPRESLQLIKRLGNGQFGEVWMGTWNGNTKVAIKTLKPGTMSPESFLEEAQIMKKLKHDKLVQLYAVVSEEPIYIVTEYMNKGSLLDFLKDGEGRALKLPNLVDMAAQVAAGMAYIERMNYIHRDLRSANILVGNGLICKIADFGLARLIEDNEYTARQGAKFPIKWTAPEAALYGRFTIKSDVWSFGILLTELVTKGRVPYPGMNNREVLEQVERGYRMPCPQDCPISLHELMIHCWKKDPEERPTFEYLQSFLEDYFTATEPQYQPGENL
# Chain of Macrophage colony-stimulating factor 1 receptor (Homo sapiens) (P07333 whole entry): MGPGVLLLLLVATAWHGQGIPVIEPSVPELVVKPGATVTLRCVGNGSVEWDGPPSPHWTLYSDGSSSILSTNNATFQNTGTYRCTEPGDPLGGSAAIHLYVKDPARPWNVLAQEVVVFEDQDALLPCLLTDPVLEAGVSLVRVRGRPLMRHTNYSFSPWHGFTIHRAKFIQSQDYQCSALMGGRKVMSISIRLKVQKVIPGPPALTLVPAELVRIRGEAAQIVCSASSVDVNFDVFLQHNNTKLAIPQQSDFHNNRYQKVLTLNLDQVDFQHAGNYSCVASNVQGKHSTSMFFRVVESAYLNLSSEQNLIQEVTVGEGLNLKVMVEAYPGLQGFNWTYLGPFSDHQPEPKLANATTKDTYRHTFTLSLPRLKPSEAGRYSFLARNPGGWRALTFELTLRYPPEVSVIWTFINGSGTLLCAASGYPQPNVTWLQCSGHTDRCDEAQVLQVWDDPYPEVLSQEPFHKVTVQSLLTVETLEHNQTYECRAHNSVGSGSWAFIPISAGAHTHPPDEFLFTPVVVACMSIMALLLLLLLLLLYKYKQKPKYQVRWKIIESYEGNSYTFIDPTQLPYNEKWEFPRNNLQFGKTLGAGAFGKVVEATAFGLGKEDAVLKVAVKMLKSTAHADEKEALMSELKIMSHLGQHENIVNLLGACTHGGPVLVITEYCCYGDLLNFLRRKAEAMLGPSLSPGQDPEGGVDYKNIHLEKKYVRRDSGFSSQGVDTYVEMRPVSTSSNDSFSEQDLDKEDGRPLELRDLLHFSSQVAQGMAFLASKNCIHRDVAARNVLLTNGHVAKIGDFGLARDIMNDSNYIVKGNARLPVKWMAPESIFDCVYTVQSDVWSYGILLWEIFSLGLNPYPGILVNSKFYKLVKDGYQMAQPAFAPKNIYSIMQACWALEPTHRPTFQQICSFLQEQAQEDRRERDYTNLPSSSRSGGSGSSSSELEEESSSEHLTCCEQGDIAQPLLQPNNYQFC
# Chain of Serine/threonine-protein kinase PLK1 (Homo sapiens) (P53350 whole entry): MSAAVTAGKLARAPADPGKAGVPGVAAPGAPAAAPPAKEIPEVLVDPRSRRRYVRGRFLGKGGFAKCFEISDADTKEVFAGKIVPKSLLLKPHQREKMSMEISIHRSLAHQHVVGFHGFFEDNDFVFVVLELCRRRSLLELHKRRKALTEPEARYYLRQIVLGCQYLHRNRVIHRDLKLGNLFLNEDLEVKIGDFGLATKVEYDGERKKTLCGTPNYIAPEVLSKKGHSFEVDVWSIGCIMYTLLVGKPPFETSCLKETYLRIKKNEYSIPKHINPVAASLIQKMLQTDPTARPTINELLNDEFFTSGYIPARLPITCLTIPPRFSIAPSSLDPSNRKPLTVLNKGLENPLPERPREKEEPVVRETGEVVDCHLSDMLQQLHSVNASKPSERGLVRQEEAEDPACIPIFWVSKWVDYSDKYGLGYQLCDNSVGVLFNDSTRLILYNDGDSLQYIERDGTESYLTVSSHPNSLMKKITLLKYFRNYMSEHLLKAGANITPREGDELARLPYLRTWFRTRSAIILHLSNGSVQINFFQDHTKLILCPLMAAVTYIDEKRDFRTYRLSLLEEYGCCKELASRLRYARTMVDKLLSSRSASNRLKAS
# Chain of Vascular endothelial growth factor receptor 3 (Homo sapiens) (P35916 whole entry): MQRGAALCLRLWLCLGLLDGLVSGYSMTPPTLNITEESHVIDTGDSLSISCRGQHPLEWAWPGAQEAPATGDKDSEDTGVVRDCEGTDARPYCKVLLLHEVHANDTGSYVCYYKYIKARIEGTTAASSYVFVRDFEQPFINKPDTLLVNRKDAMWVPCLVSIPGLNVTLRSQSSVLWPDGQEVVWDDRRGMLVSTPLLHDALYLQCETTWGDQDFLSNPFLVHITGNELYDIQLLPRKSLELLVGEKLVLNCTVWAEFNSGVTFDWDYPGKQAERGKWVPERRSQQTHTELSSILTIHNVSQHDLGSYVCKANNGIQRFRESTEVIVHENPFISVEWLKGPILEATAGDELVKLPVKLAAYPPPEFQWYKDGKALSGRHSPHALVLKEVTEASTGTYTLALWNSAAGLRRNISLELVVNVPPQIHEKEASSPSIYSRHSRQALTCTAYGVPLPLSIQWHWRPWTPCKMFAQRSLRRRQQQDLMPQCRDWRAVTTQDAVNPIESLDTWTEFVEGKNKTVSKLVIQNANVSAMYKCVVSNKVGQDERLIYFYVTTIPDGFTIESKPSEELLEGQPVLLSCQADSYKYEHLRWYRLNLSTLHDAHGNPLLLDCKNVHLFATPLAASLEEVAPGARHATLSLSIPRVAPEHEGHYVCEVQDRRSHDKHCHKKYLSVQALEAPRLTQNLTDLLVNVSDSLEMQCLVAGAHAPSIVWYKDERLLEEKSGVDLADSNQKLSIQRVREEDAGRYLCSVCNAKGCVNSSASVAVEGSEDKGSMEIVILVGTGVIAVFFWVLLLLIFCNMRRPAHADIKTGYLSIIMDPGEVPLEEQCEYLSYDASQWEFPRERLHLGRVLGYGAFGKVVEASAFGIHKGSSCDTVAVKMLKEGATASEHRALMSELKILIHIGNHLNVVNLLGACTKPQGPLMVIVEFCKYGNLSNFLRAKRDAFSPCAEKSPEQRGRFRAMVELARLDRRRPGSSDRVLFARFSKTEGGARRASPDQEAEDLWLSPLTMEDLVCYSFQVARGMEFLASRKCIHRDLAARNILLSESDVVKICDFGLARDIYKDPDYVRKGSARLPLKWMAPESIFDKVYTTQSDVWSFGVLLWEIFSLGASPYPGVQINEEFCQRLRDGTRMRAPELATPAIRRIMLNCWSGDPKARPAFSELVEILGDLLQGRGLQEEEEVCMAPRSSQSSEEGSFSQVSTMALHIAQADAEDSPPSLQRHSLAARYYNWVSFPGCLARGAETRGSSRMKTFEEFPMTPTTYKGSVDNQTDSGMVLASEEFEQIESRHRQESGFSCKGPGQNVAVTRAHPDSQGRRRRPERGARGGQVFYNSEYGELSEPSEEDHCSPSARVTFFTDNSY
Compound,inhibition [1] [%],inhibition [2] [%],inhibition [3] [%],inhibition [4] [%],inhibition [5] [%],inhibition [6] [%],inhibition [7] [%],inhibition [8] [%],inhibition [9] [%],inhibition [10] [%]
CCS(=O)(=O)c1ccc(OC)c(Nc2ncc(-c3cccc(OC)c3)o2)c1,4.07,4.39,1.04,2.75,78.5,27.6,77.8,26.4,71.9,27.6
COc1cccc(-n2nc(C)c3c(N/N=C(\C)c4ccncc4)ncnc32)c1,2.13,-0.78,2.34,2.35,1.49,1.67,1.25,-1.96,5.8,1.21
NS(=O)(=O)c1ccc(Nc2cc(-c3cccc(O)c3)n[nH]2)cc1,2.91,5.76,4.69,16,30.9,6.76,6.9,5.17,15.4,4.67
COc1cccc(-n2ncc3c(N/N=C/c4ccc(S(C)(=O)=O)cc4)ncnc32)c1,1.23,1.67,0.92,2.54,61.9,-2.95,31.4,6.39,22.5,32.4
CCn1c(-c2nonc2N)nc2ccc(F)cc21,6.41,6.39,4.59,12.1,1.01,6.14,6.77,1.29,0.35,2.04
c1ccc(Cc2nc3ccc(Nc4ncnc5ccccc45)cc3[nH]2)cc1,1.93,2.22,1.76,5.97,5.06,0.79,2.3,4.66,5.24,1.56
CN(C)C(=O)O[C@H]1CN[C@H](C#Cc2cc3ncnc(Nc4ccc(OCc5cccc(F)c5)c(Cl)c4)c3s2)C1,-1.84,2.9,2.92,4.75,4.09,2.38,1.19,10.5,3.36,-0.77
COc1cc2ncn(-c3cc(OCc4ccccc4S(C)(=O)=O)c(C#N)s3)c2cc1OC,1.96,10,47.5,5.84,23.9,26.8,73.4,6.26,33.2,30.9
C[C@@H](Oc1cc(-n2cnc3ccc(OC[C@@H](O)CO)cc32)sc1C(N)=O)c1ccccc1Cl,91.4,92.2,93.5,1.27,8.15,3.69,22.8,0.22,9.24,0.14
NS(=O)(=O)c1ccc(N/N=C2\C(=O)Nc3ccc(Cl)cc32)cc1,9.42,1.63,2.65,14,16.4,4.36,9.79,3.24,31.8,0.23
[O-][S+]1CCN(Cc2ccc(-c3ccc4ncnc(Nc5ccc(OCc6ccccc6)c(Cl)c5)c4c3)o2)CC1,3.24,3.9,2.79,8.87,-1.91,7.2,11.7,-0.34,0.13,2.58
Cc1ccc(O)cc1Nc1ccnc2ccc(S(C)(=O)=O)cc12,7.62,4.22,2.78,8.17,-0.22,21.3,68.8,5.71,15.8,92.4
Cc1ccc(NC(=O)CC2CC2)cc1-c1ccc(C(=O)NCC2CC2)cc1,7.42,3.49,1.97,5.15,0.64,0.87,-0.77,2.08,-0.55,1.7
OCc1ccc(-c2nc(-c3ccccn3)c(-c3ccc4c(c3)OCO4)[nH]2)cc1,2.88,3.56,4.3,7.41,-0.9,1.47,-0.57,3.57,4.35,2.25
